# In PubChem BioAssay AID602476 (National Center for Advancing Translational Sciences (NCATS), 2012):
# Inconclusive results are not listed. Entries that show only a call come without a potency. Activity calls are given as the source filed them. The call rests on the fitted dose curve; in most records, active means well fitted activation curve with a large enough effect; inconclusive means small, poorly fitted or top-dose-only effect; inactive means flat fitted curve, though single readings scatter.
# Test: FLuc inhibitory activity for the follow-up compounds in a cell-based translational read-through assay
# Details: GripTite 293 FLucUGA read-through, luminescence, 48 h; series mostly up to 38.3 µM
# Description: NCGC Assay Overview: Firefly (Photinus pyralis) luciferase is one of the most commonly used transcriptional reporters. It is considered one of the more dynamically responsive reporters - that is, responsive to changes in reporter transcription - as it requires no post-translational modifications and is enzymatically active directly after protein synthesis (Wood, 1998). With no endogenous expression in mammalian cells and without the requirement of external excitation, it offers very little background signal, thus generally providing excellent signal to background for most assays. Previous profiling work to determine the prevalence of compounds that affect FLuc enzymatic activity (PubChem AID 411) identified that ~3% of the MLSMR library (then at ~72K) inhibited FLuc (Auld et al., 2008). […] Of the compounds identified in this profile that inhibited FLuc, 151 compounds were selected for further analysis, in an effort to better understand their mode of inhibiting FLuc. The assay described here was to determine the activity of the compounds in a cell-based firefly luciferase reporter gene assay originally designed to identify compounds that enchanced translational read-through of a FLuc cDNA that contained a premature stop codon (Auld et al., 2009; Auld et al., 2010). Compounds that enhance translational read-through or compounds that stabilize FLuc intracellularly are identified as active compounds in the assay.
# NCGC Assay Protocol Summary: Reagents: Transient transfection of FlucUGA construct: TransFast Transfection Reagent (Promega #E2431); FLucUGA construct (refer to Auld et al., 2009) #GripTite 293 MSR Cell Line (Invitrogen #R795-07) #Complete growth media: DMEM (Invitrogen #11965), 10% HIFBS, 0.1mM MEM NEAA, 5mL/L pen-strep (of 5000U/mL stock), 600ug/mL Geneticin #Assay media: DMEM without phenol red (Invitrogen #21063), 5% charcoal-stripped HIFBS (Hyclone #SH30071.03), 0.1mM MEM NEAA In-house detection reagent: 300mM Tris-HCl, 300mM Trizma base, 300mM MgCl, 1% Triton-X100, 5mM DTT, 500uM Coenzyme A trilithium salt (Sigma #C3019),450uM ATP (Sigma #A7699), 1mM D-luciferin sodium salt monohydrate (Biosynth #L8240) Control compounds used were two known firefly luciferase inhibitors (3-(5-(3-chlorophenyl)-1,2,4-oxadiazol-3-yl)benzoic acid and 5-(2-fluorophenyl)-3-phenyl-1,2,4-oxadiazole), and DMSO. Assay Summary: Transient transfection of FlucUGA construct: Day 1: GripTite cells were plated in T175 flasks at a density of 1.75 x 10^7 cells/T175 flask in complete growth media without Geneticin and allowed to grow ON in a 37 degrees Celsius incubator. Day 2: Cells in T175 flask were transfected - with 10ug of DNA and 30uL Transfast in 12mL complete growth media without serum and without Geneticin for 4 hours at 37 degrees Celsius. After incubation, cells were trypsinized, spun down, and resuspended to a concentration of 3.3 x 10^5 cells/mL in assay media. 6uL of cells in assay buffer were dispensed at 2000cells/well (3.3 x 10^5 cells/mL) into Greiner solid-white TC-treated 1536-well plates using a Multidrop Combi (Thermo Fisher Scientific). Plates were incubated for one hour at 37 degree Celsius, 95% humidity, 5% CO2. These assay plates were then treated with 23nL of compound or DMSO using a Kalypsys pin tool, which allows for delivery of a 12-point titration of each compound to the assay plate, with a final compound concentration ranging from approximately ~38uM to 0.2nM. Assay plates were then incubated for 48 hours. After incubation, plates were washed three times with DPBS (7uL/well). After the third wash, 6uL of DPBS was added to each well. 3uL of 3X luciferase detection reagent was then added to each well using a flying reagent dispenser (FRD). After a 15 minute incubation to allow for cell lysis, luciferase activity was measured using a ViewLux CCD imager (PerkinElmer), with an average exposure time of 2-12 seconds.
row,Compound,Potency
1,O=C(Nc1ccccc1C(=O)O)c1cccc(C(=O)Nc2ccccc2C(=O)O)c1,inactive
2,CCOc1ccc2nc(NC(=O)c3ccoc3C)sc2c1,1790 nM (active)
3,COc1c(C)cccc1C(=O)Nc1ccc(-c2nc3ccccc3s2)c(Cl)c1,inactive
4,Nc1ccccc1C(=O)Nc1cccc(C(=O)O)c1,28300 nM (active)
5,O=C(Nc1ccccc1C(=O)O)c1cccc(S(=O)(=O)N2CCCC2)c1,inactive
6,O=C(O)c1ccc(NC(=O)c2cccc(C(=O)Nc3ccc(C(=O)O)cc3)c2)cc1,inactive
7,O=C(O)c1cccc(NC(=O)c2ccccc2NC(=O)c2ccco2)c1,inactive
8,COc1ccc(NS(=O)(=O)c2cccc(C(=O)Nc3ccccc3C(=O)O)c2)cc1,inactive
9,O=C(O)c1cccc(NC(=O)c2cccc(S(=O)(=O)Nc3cccc(F)c3)c2)c1,inactive
10,CC(C)C(=O)Nc1cccc(C(=O)Nc2ccccc2C(=O)O)c1,inactive
11,O=C(Nc1ccccc1C(=O)O)c1cccc(S(=O)(=O)Nc2ccc(Br)cc2)c1,inactive
12,Nc1ccccc1-c1nc2ccccc2s1,17900 nM (active)
13,O=C(Nc1ccccc1C(=O)O)c1cc(S(=O)(=O)Nc2ccccc2)ccc1Cl,inactive
14,O=C(Nc1ccccc1C(=O)O)c1cc(S(=O)(=O)Nc2cccc(F)c2)ccc1Cl,inactive
15,O=C(Cc1ccc(Cl)cc1)Nc1cccc(C(=O)Nc2ccccc2C(=O)O)c1,inactive
16,COc1ccc2nc(NC(=O)CCc3ccc(OC)c(OC)c3)sc2c1,inactive
17,COc1ccc2nc(NC(=O)CCc3nc(-c4ccccc4F)no3)sc2c1,inactive
18,O=C(Nc1ccc(Cl)cc1-c1nc2ccccc2s1)c1ccco1,inactive
19,CC(C)(C)C(=O)Nc1ccc(-c2nc3ccccc3s2)cc1,31.8 nM (active)
20,COc1cc(OC)cc(C(=O)Nc2ccc(-c3nc4ccccc4s3)c(C)c2)c1,inactive

row,Compound,Potency
1,O=C(Nc1c(Cl)cc(Cl)cc1-c1nc2ccccc2s1)c1ccc(Br)o1,3180 nM (active)
2,O=C(O)c1cccc(NC(=O)c2cccc(S(=O)(=O)N3CCc4ccccc4C3)c2)c1,inactive
3,CCOc1ccc2nc(NC(=O)c3cc([N+](=O)[O-])ccc3N3CCOCC3)sc2c1,inactive
4,CCOc1ccc2nc(NC(=O)c3cccnc3)sc2c1,14200 nM (active)
5,CC(C)c1ccc(C(=O)Nc2ccc(-c3nc4ccccc4s3)c(Cl)c2)cc1,inactive
6,Cc1ccc(C(=O)Nc2cccc(C(=O)O)c2)cc1S(=O)(=O)N1CCCC1,2000 nM (active)
7,O=C(Nc1ccccc1C(=O)O)c1ccc(NC(=O)C2CC2)cc1,inactive
8,COc1ccc2nc(NC(=O)c3cnccn3)sc2c1,565 nM (active)
9,Nc1ccc(-c2nc3ccc(N)cc3s2)cc1,15900 nM (active)
10,C/C(=N\NC(=O)c1ccccc1NC(=O)c1ccc(Cl)cc1)c1ccncc1,283 nM (active)
11,O=C(Nc1ccccc1C(=O)O)c1ccc(NC(=O)C2CCCCC2)cc1,inactive
12,O=C(O)c1ccccc1NC(=O)c1ccccc1Nc1ccccc1,inactive
13,O=C(Nc1ccccc1C(=O)O)c1ccc(NC(=O)C2CCCO2)cc1 (stereo not given),inactive
14,Cc1ccc(C(=O)Nc2cccc(C(=O)O)c2)cc1S(=O)(=O)N1CCCCC1,895 nM (active)
15,COc1cccc(-c2nc3ccccc3s2)c1,1260 nM (active)
16,Nc1ccc2nc(-c3ccccc3)sc2c1,4000 nM (active)
17,COc1ccc(C(=O)Nc2ccccc2-c2nc3ccccc3s2)c(OC)c1,inactive
18,Cc1ccc(S(=O)(=O)N2CCN(C(=O)c3ccccc3-c3nc4ccccc4s3)CC2)c(C)c1,inactive
19,COc1cc(OC)cc(C(=O)Nc2ccccc2-c2nc3ccccc3s2)c1,inactive
20,COc1ccc(C(=O)Nc2ccccc2C(=O)Nc2ccc(C(=O)O)cc2)cc1,25200 nM (active)
